MBD2 inh = MBD2-methylated oligo binding inhibition | Q9UBB5 | TR-FRET, MBD2 binding to methylated oligonucleotide | inhibition, % at 4.4 µM | actives 0.31% (n = 370,000); in the data active = inhibition above about 13%
UHRF1 binding = human UHRF1 methylated DNA binding inhibitors | UHRF1 binding to methylated oligo, TR-FRET | inhibition, % at 4.4 µM | actives 0.75% (n = 370,000); in the data active = inhibition above about 21%;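 note: UHRF1 SRA domain binding a hemimethylated CpG hairpin DNA probe; 0% = median of test compound wells and 100% = reference inhibitor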
LEDGF integ inh = blocks HIV-1 LEDGF/p75-dependent DNA integration; actives 0.64% (n = 370,000); TR-FRET IN-LEDGF/p75 DNA integration, Eu/Cy5; inhibition, % at 3.7 µM; AID 743269;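 active = inhibition above the screen-wide mean plus 3 SD, cut at about 13% in these data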;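 note: signal is the Cy5 over europium emission ratio at 671 and 618 nm; 0% = plate median of compound wells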
PRMT1 FP inh = inhibitors of human PRMT1; Q99873; recombinant PRMT1, activity-based probe fluorescence polarization; inhibition, % at 2.79 µM; actives 1.3% (n = 370,000); AID 652257;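 active = inhibition above about 21% made by adding two undisclosed values, limit read from the data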
Target sequence (Q99873 whole entry, looked up): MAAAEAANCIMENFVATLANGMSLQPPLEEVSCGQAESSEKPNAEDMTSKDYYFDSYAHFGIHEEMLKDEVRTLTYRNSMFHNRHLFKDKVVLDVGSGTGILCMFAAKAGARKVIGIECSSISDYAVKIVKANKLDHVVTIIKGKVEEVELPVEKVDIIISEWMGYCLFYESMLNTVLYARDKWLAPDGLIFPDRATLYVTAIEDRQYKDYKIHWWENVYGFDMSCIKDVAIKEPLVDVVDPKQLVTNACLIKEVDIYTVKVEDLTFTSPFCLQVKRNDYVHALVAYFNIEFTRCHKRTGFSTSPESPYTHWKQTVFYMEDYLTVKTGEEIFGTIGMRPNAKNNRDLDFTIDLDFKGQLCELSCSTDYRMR
PRMT1 inh conf = confirmation of human PRMT1 inhibitors; shares compounds with PRMT1 FP inh; recombinant His-PRMT1, activity-based probe fluorescence polarization; inhibition, % at 2.79 µM; actives 42% (n = 3,300); AID 687036;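 active = mean inhibition across replicates above the hit cutoff derived for the earlier primary screen, cut at about 22% in these data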
* hit, by the source's call; . = not tested or not shown. A selection: hits, their analogues and other compounds. The true share with any hit is near 2.5%.

SMILES	MBD2 inh	UHRF1 binding	LEDGF integ inh	PRMT1 FP inh	PRMT1 inh conf
CC1CC(=O)N(CC(=O)NCc2ccccc2)c2ccccc2S1(=O)=O (configuration not stated)	1.0	2.6	-2.3	0.8	.
Cc1ccccc1CS(=O)(=O)c1nnc([C@H](Cc2ccccc2)NC(=O)OC(C)(C)C)o1	-1.3	-6.1	2.0	37.8*	25.9*
CC(/C=N/n1c(-c2ccc(Cl)cc2)n[nH]c1=S)=C\c1ccco1	-0.3	-2.0	-0.9	27.5*	14.6
O=C(NCc1cccnc1)O[C@H]1CC[C@@]23CCCN2C(=O)CCC[C@H]3C1	1.3	0.3	0.5	3.8	.
c1coc(-c2nc3c([nH]2)CCc2nonc2-3)c1	-2.1	8.7	11.6	71.7*	-0.3
COC(=O)c1ccc(N2CN=C(c3ccc(C)cc3)NC2=S)cc1	0.5	0.8	-1.2	34.9*	-6.1
NC(=O)c1ccsc1NC(=O)CSc1n[nH]c(N)n1	-3.9	0.6	3.3	-1.6	.
COc1ccc2c(Cl)c(C(=O)N/N=C3\CCCC(=O)C3)sc2c1	5.2	-6.8	-2.2	37.5*	-5.7
CC(=O)NC1=NC(=O)/C(=C/c2cn(C(C)=O)nc2-c2ccccc2)S1	-2.7	-6.6	-1.5	30.5*	26.8*
CCOC(=O)c1ccc(N2C(=O)CC(Sc3nnc(C)s3)C2=O)cc1 (configuration not stated)	-2.1	-0.9	0.6	71.7*	75.9*
O=c1c2ccccc2nc(N2CCN(c3ccccc3)CC2)n1Cc1ccccc1	-1.6	0.6	-1.2	74.2*	3.3
COC(=O)c1ccc(-n2c(C)cc(C(=O)CSc3cccc[n+]3[O-])c2C)cc1	8.2	1.9	0.7	4.0	.
CCOC(=O)c1c(SCCN2CCCC2)n(-c2ccccc2)c(=S)n(-c2ccccc2)c1=O	-1.3	0.3	-3.7	51.6*	39.6*
Cc1cccc(NC(=S)NN2CCOCC2)c1C	0.8	1.9	0.8	-0.5	.
CCN1C[C@@H]2[C@@H]3C(=O)N(C)C(=O)[C@@H]3[C@](CC)(C1=O)N2C(=O)c1ccc(F)cc1	3.8	-0.7	2.5	-1.5	.
CCOC(=O)c1c(-c2ccc(C)o2)csc1NC(=O)CN1CCOCC1	-1.5	-2.4	-3.1	9.2	.
COc1ccc(CCNC(=O)C2=CCN(S(=O)(=O)c3ccc(F)cc3)CC2)cc1OC	4.3	2.7	-7.5	1.1	.
O=C(c1[nH]c(C(F)(F)F)nc1-c1ccccc1)N1CCN(c2ccccn2)CC1	-3.1	-1.6	1.5	-4.9	.
O=C(O)Cn1cc(/C=N/Nc2ccc([N+](=O)[O-])cn2)c2ccccc21	-1.6	-2.3	-1.2	28.3*	6.3
Nc1cccnc1Sc1cccc(Cl)c1	-5.8	-2.3	-4.0	31.2*	3.7
O=C(C1=NOC2(C1)C(=O)N(Cc1ccccc1)c1ccccc12)N1CCOCC1 (configuration not stated)	-2.8	3.1	4.1	0.8	.
CCOC(=O)C1CCN(c2nc(N)c3c(N)nc(SCC(=O)O)cc3c2C#N)CC1	-11.8	-1.8	-7.1	55.4*	26.3*
CC(C)C(=O)Nc1cccc(COc2ccc(CN(Cc3ccccc3)C(=O)OC(C)(C)C)cc2)c1	2.9	-0.6	4.7	0.6	.
O=C1CCC/C1=C/Nc1ccc(Cl)cc1	3.3	0.2	0.5	0.8	.
CC(C)N1CCc2c(sc(NC(=O)c3nc4ccccc4s3)c2C(N)=O)C1	-3.8	2.0	-1.2	-0.2	.
SMILES	MBD2 inh	UHRF1 binding	LEDGF integ inh	PRMT1 FP inh	PRMT1 inh conf
c1ccc(CN2CCC3(CC2)Nc2ccccc2S3)cc1	7.1	2.5	-0.1	54.4*	-3.4
Cc1c(N(C)S(=O)(=O)c2cccc(C(=O)NCc3cccnc3)c2)c(=O)n(-c2ccccc2)n1C	-7.7	0.1	2.1	-6.1	.
COC(=O)c1ccc(-c2ccco2)n1Cc1nc(-c2ccc(OC)c(OC)c2)oc1C	-1.0	4.1	-5.5	29.5*	2.8
CC1CCN(C(=O)COC(=O)/C=C/c2ccc(Br)o2)CC1	9.1	5.6	10.3	36.4*	10.8
CC1(C)c2ccccc2N2CC(=O)N(CC(N)=O)C21C (configuration not stated)	-11.5	-5.6	-0.5	56.0*	14.3
c1ccc2c(c1)CC(CN1CCNCC1)O2 (configuration not stated)	2.0	-0.6	-3.6	-1.2	.
COc1ccc(OC)c(NC(=O)c2nc(-c3ccccc3)oc2C)c1	0.5	-1.2	1.9	-4.3	.
CC(C)C1Cc2c(C#N)c(N)sc(=S)c2CO1 (configuration not stated)	3.6	-0.6	8.9	48.3*	10.4
O=C(CCNc1n[nH]c(=O)[nH]c1=O)N/N=C/c1ccc(C(F)(F)F)cc1	3.9	0.2	0.7	4.1	.
COc1ccc(NC(=O)Nc2ccc(OCc3ccccc3)cc2)cn1	2.1	-4.0	0.5	25.7*	11.5
Cc1ccc(C(=O)CSc2cc(C)nc(SCC(=O)c3ccccc3)n2)cc1	-2.1	-1.7	1.5	1.4	.
O=C(CSc1nnc(NC(=O)c2c(F)cccc2F)s1)NC1CCCC1	0.7	-0.3	1.9	-0.9	.
CCCC1C(c2ccc(OC)cc2)C(C#N)(C#N)C2(C#N)CC1(N)NC2=O (configuration not stated)	4.6	0.8	-2.6	1.1	.
CCCCSCc1[nH]c(=O)[nH]c1C(=O)CCCCC(=O)OCC	0.3	1.4	9.9	-0.7	.
Cc1ccc(-c2ccccc2)n1-c1cccc(C(=O)O)c1	-5.7	4.9	7.5	62.1*	11.4
NC1=NC(=O)CC(C(=O)NCCc2ccccc2)S1 (configuration not stated)	0.3	-4.0	-0.9	29.7*	3.2
CC1(C(=O)NS(=O)(=O)c2cccc(F)c2)CCN1C(=O)CCc1ccc(Cl)cc1Cl (configuration not stated)	-7.3	-0.3	-3.8	-0.9	.
COc1ccc(C2C(C#N)=C(N)OC3=C2C(=O)CC(C)(C)C3)cc1 (configuration not stated)	3.5	-0.3	2.5	-2.0	.
CS(=O)(=O)c1ncc(Cl)c(C(=O)Nc2ccc3ccccc3c2)n1	1.6	1.5	4.1	50.1*	35.1*
CCC[n+]1c(C)sc2c(OC)ccc(OC)c21	1.6	14.1	4.7	39.9*	17.2

Screening results deposited in PubChem BioAssay by The Scripps Research Institute Molecular Screening Center.
